Consider one sequence from paper PMC7862700, “An all-to-all approach to the identification of sequence-specific readers for epigenetic DNA modifications on cytosine”.

What all share (assay): DAPPL (digital affinity profiling via proximity ligation, sequencing); 10 mM Tris-HCl pH 7.5, 50 mM NaCl, 1 mM DTT, 4% glycerol, room temperature, 30 min; GST-TFs on glutathione beads, 16-mer random dsDNA library, 0.1% formaldehyde crosslink after washing; high values mean tight binding
One experiment addresses T1, FEV (Homo sapiens, UniProt Q99581 1-238).
T1 sequence: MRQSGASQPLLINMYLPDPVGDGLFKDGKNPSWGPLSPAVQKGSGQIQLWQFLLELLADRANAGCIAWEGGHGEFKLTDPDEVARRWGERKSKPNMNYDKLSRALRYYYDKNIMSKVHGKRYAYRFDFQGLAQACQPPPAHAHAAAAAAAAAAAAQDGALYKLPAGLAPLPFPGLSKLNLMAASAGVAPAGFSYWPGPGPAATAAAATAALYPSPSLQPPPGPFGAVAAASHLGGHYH
The following applies: protein: recombinant; tags: N-terminal GST; dsDNA, one strand shown. Put shortly: (§1)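 In yeast, human transcription factors were expressed with a GST fusion, then pulled down on glutathione beads and given DNA barcodes. Pooled with a tag-only sample, they were exposed to 200 nmole of a 16-mer random double-stranded DNA library (Tris/NaCl/DTT/glycerol buffer, room temperature, 30 min), washed, crosslinked with 0.1% formaldehyde, proximity-ligated using BsaI/T4 ligase for 1 h at 37 °C, PCR-amplified and read on an Illumina NextSeq500. Each hexamer's frequency of reads for a factor, divided by the matching frequency for the tag-only sample, gives the binding signal.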

For the next experiment, the target named is ETV5 (Homo sapiens, UniProt P41161 1-510). As to conditions: protein: recombinant; tags: N-terminal GST; dsDNA, one strand shown. Put shortly: as §1
In a further experiment the target is HSF1 (Homo sapiens, UniProt Q00613 1-529). The following applies: protein: recombinant; tags: N-terminal GST; chain copies: 3; dsDNA, one strand shown. Put shortly:
as §1

A further experiment concerns the target T2, SPIC (Homo sapiens, UniProt Q8N5J4 1-248).
T2 sequence: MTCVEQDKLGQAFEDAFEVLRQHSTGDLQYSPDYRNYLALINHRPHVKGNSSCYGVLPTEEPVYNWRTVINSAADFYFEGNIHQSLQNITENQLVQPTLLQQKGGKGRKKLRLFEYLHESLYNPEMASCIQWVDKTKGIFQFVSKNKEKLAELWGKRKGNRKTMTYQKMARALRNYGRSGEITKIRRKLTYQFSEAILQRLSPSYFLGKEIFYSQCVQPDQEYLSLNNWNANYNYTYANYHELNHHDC
The following applies: protein: recombinant; tags: N-terminal GST; dsDNA, one strand shown. The method in brief: as §1

The next experiment concerns the target ELF4 (Homo sapiens, UniProt Q99607 1-663). The following applies: protein: recombinant; tags: N-terminal GST; dsDNA, one strand shown. The method in brief: as §1
The target in a further experiment is T3, ELK4 (Homo sapiens, UniProt P28324-2 1-405).
T3 sequence: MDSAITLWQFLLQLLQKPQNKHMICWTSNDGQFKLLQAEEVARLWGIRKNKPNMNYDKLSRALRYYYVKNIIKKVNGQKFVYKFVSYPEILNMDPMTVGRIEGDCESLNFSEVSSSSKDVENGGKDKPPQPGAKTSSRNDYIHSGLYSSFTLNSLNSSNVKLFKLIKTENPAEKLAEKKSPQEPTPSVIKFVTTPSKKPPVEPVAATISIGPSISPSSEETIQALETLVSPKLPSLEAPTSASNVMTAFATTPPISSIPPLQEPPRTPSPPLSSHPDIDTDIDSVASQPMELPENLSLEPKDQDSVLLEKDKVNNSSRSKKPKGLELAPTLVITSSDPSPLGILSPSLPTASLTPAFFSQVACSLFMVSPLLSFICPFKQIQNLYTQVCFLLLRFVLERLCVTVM
The following applies: protein: recombinant; tags: N-terminal GST; dsDNA, one strand shown. The method in brief:
as §1

The target of the next experiment is T4, ETV2 (Homo sapiens, UniProt O00321 1-342).
T4 sequence: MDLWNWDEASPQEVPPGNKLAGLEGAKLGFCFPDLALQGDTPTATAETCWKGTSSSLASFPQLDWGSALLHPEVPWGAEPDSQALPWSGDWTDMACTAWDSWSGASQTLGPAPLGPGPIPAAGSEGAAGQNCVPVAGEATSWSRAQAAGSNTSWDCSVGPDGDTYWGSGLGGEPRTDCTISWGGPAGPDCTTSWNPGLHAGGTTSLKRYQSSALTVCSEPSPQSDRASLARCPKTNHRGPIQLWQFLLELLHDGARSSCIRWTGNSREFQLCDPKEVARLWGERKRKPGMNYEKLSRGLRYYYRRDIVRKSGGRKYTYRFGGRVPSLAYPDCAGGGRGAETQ
The following applies: protein: recombinant; tags: N-terminal GST; dsDNA, one strand shown. Put shortly: as §1

A further experiment has as its target T5, ELF3 (Homo sapiens, UniProt P78545 1-371).
T5 sequence: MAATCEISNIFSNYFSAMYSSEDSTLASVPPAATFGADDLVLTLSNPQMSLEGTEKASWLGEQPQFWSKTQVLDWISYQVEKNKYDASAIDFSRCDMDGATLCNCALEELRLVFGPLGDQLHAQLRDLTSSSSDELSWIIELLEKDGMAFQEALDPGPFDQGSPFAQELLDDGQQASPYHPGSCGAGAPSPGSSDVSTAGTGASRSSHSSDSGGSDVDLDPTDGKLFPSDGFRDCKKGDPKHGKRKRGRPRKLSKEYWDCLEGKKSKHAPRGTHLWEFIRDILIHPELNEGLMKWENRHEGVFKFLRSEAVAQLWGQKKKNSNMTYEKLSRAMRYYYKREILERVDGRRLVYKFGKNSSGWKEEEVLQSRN
As to conditions: protein: recombinant; tags: N-terminal GST; dsDNA, one strand shown. The method in brief:
as §1

The target in the next experiment is CRX (Homo sapiens, UniProt O43186 1-299). As to conditions: protein: recombinant; tags: N-terminal GST; dsDNA, one strand shown. Put shortly: as §1
A further experiment has as its target ETV1 (Homo sapiens, UniProt P50549 1-477). As to conditions: protein: recombinant; tags: N-terminal GST; dsDNA, one strand shown. The method in brief:
as §1

For a further experiment, the target named is T6, ERF (Homo sapiens, UniProt P50548 1-548).
T6 sequence: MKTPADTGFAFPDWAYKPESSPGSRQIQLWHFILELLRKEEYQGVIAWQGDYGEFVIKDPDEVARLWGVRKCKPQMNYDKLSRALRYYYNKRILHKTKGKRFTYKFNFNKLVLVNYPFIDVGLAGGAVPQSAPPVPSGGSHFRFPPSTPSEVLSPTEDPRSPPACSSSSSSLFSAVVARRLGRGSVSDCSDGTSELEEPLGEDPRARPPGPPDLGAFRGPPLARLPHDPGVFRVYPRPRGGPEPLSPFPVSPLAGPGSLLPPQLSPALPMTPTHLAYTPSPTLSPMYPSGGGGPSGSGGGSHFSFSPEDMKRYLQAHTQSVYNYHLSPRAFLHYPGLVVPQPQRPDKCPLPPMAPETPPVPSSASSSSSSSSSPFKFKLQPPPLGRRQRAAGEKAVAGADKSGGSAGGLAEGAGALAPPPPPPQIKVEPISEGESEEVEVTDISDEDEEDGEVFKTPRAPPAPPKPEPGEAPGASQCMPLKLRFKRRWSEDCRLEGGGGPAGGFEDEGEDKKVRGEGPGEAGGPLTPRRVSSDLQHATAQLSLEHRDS
The following applies: protein: recombinant; tags: N-terminal GST; dsDNA, one strand shown. The method in brief: as §1

In the next experiment the target is T7, ETV3L (Homo sapiens, UniProt Q6ZN32 1-361).
T7 sequence: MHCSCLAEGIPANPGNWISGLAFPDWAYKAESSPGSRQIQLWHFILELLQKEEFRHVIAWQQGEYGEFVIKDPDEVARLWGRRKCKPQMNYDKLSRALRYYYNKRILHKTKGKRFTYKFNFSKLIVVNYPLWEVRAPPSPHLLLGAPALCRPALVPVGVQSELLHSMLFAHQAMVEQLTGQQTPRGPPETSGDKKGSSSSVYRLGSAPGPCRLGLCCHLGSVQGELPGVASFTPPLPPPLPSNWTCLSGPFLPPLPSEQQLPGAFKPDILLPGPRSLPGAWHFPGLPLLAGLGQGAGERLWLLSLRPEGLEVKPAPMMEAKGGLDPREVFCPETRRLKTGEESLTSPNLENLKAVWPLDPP
The following applies: protein: recombinant; tags: N-terminal GST; dsDNA, one strand shown. The method in brief:
as §1

The target in a further experiment is T8, ETS2 (Homo sapiens, UniProt P15036 1-469).
T8 sequence: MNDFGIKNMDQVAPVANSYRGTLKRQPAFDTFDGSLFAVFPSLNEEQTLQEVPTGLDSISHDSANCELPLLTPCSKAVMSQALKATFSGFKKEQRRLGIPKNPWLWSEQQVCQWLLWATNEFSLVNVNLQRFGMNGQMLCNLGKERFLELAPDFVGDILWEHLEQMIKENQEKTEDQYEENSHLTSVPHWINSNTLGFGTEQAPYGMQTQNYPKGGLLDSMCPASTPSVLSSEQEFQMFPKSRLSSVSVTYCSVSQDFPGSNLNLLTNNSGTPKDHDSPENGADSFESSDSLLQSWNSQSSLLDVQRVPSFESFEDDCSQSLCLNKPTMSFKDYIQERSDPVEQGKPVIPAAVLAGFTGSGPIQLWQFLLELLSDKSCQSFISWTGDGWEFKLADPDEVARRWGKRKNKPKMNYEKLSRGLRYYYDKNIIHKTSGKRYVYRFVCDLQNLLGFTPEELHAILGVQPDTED
The following applies: protein: recombinant; tags: N-terminal GST; dsDNA, one strand shown. The method in brief: as §1

The target in a further experiment is T9, SPDEF (Homo sapiens, UniProt O95238 1-335).
T9 sequence: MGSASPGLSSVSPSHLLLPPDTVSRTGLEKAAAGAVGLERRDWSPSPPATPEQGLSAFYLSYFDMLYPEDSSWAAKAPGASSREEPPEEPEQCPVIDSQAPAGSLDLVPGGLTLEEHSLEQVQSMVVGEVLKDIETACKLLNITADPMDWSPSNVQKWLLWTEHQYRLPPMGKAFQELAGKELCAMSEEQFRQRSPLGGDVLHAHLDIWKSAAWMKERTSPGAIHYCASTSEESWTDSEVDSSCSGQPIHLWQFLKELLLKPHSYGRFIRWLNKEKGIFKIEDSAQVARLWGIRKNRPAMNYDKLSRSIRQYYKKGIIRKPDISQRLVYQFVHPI
As to conditions: protein: recombinant; tags: N-terminal GST; dsDNA, one strand shown. Put shortly:
as §1

A further experiment addresses T10, ETV7 (Homo sapiens, UniProt Q9Y603 1-341).
T10 sequence: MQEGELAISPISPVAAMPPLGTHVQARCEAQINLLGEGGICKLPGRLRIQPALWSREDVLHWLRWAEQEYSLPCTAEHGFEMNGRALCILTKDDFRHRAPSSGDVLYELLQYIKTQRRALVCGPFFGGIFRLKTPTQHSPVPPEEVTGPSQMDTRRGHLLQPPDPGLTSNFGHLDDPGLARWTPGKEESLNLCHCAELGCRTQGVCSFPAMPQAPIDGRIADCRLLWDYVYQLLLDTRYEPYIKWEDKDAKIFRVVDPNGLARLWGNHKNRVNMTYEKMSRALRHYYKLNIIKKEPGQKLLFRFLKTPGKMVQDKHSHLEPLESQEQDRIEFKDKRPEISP
The following applies: protein: recombinant; tags: N-terminal GST; dsDNA, one strand shown. Put shortly:
as §1

A further experiment concerns the target T11, ELF5 (Homo sapiens, UniProt Q9UKW6-2 1-255).
T11 sequence: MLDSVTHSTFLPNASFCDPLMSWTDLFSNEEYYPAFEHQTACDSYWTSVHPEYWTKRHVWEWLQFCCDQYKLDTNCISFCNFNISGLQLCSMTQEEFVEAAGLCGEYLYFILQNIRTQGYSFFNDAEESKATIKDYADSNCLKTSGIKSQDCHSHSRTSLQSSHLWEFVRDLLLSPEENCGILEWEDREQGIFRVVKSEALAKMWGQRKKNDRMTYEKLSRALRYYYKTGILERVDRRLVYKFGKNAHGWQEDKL
As to conditions: protein: recombinant; tags: N-terminal GST; dsDNA, one strand shown. Put shortly: as §1

For the next experiment, the target named is T12, ETV3 (Homo sapiens, UniProt P41162-2 1-143).
T12 sequence: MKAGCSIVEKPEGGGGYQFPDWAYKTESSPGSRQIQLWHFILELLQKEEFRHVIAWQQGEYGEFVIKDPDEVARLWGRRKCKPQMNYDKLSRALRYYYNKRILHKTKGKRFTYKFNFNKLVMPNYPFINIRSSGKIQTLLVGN
As to conditions: protein: recombinant; tags: N-terminal GST; dsDNA, one strand shown. Put shortly: as §1

For the next experiment, the target named is ETV6 (Homo sapiens, UniProt P41212 1-452). The following applies: protein: recombinant; tags: N-terminal GST; dsDNA, one strand shown. Put shortly: as §1
ETV6, sequence (P41212 whole entry): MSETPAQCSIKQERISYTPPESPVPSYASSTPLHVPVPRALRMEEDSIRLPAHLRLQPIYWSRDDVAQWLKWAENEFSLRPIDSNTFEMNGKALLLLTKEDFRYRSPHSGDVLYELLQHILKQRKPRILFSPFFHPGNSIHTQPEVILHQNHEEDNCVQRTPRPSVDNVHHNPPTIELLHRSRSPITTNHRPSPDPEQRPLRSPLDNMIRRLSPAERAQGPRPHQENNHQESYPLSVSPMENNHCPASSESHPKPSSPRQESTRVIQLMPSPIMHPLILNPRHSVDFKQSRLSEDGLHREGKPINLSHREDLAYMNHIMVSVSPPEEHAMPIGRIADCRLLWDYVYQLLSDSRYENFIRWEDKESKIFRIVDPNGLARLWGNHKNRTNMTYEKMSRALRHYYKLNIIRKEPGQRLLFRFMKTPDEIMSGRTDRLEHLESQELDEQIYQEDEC

CRX, sequence (O43186 whole entry): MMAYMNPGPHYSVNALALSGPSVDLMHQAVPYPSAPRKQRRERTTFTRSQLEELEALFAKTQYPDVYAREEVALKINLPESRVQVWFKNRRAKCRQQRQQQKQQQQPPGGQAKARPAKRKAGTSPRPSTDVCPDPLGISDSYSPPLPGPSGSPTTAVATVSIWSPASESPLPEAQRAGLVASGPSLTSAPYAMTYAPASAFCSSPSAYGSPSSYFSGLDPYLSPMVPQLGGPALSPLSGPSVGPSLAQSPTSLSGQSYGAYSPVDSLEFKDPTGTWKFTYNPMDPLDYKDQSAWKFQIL
ETV5, sequence (P41161 whole entry): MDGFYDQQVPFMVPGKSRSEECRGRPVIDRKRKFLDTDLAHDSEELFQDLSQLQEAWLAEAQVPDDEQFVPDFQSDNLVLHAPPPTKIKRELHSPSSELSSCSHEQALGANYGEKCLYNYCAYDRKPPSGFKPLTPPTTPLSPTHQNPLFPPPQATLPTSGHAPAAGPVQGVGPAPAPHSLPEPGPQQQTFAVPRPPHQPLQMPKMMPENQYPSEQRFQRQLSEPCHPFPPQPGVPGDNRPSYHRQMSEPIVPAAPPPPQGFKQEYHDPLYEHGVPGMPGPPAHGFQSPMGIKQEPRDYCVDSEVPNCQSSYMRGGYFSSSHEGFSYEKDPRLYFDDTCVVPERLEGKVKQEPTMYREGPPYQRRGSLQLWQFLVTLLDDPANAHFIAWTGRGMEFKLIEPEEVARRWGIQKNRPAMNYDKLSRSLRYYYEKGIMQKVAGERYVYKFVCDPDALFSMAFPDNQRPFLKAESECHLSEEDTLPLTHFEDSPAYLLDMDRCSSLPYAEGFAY
ELF4, sequence (Q99607 whole entry): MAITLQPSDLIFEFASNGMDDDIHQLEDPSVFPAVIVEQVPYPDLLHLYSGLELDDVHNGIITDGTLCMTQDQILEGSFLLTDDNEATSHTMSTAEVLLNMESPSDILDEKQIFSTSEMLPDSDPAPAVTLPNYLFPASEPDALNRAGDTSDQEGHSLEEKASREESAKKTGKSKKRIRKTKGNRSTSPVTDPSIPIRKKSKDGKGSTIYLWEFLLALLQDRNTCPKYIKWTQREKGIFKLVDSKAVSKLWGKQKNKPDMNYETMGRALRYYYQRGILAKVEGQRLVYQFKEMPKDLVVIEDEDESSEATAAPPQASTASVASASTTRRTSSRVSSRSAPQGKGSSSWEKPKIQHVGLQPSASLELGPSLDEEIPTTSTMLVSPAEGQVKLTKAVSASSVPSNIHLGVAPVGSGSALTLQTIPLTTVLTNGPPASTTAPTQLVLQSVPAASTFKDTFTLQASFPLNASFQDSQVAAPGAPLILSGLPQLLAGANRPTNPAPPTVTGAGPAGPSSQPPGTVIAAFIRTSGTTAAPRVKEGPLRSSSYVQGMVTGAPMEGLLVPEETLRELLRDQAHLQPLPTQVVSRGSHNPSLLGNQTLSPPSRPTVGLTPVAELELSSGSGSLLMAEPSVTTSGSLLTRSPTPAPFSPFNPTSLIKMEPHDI
ETV1, sequence (P50549 whole entry): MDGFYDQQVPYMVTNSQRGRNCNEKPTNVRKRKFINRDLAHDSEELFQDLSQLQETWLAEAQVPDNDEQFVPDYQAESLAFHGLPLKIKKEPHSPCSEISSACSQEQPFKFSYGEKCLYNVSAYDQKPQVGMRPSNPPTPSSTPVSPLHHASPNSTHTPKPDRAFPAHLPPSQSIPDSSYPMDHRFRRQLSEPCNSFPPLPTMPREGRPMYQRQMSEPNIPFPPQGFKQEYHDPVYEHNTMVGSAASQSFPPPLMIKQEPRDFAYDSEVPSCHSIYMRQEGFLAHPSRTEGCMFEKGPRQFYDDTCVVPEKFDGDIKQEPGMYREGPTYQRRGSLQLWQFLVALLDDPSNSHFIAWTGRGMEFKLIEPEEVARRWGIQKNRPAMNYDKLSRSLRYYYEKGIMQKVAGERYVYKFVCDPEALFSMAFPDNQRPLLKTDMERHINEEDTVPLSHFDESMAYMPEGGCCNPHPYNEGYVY
HSF1, sequence (Q00613 whole entry): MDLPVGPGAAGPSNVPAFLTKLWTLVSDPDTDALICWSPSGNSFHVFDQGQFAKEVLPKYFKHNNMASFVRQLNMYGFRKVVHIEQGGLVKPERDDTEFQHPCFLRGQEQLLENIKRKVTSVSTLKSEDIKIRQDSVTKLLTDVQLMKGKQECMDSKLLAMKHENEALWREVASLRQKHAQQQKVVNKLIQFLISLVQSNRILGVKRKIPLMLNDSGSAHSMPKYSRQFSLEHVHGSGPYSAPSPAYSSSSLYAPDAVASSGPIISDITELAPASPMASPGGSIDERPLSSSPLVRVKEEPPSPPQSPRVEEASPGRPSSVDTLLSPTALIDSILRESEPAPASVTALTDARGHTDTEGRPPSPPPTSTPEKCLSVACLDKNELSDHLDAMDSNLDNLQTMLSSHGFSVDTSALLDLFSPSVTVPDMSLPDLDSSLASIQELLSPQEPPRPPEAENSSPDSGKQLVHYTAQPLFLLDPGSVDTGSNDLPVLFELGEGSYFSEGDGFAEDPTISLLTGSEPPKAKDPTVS

Turning to CCTTAC, the binding signal is 1.21 fold enrichment (6-mer frequency, TF over GST control) in the experiment with FEV; 1.36 fold enrichment (6-mer frequency, TF over GST control) in the experiment with ETV5; 1.15 fold enrichment (6-mer frequency, TF over GST control) with HSF1; 1.22 fold enrichment (6-mer frequency, TF over GST control) in the experiment with SPIC; 1.38 fold enrichment (6-mer frequency, TF over GST control) with ELF4; 1.13 fold enrichment (6-mer frequency, TF over GST control) with ELK4. Also, the binding signal with ETV2 was 1.33 fold enrichment (6-mer frequency, TF over GST control); with ELF3 it was 1.34 fold enrichment (6-mer frequency, TF over GST control); with CRX, 1.17 fold enrichment (6-mer frequency, TF over GST control); in the experiment with ETV1, 1.21 fold enrichment (6-mer frequency, TF over GST control); with ERF it was 1.32 fold enrichment (6-mer frequency, TF over GST control); with ETV3L, 1.26 fold enrichment (6-mer frequency, TF over GST control). The binding signal was 1.3 fold enrichment (6-mer frequency, TF over GST control) with ETS2; 1.33 fold enrichment (6-mer frequency, TF over GST control) with SPDEF; 1.36 fold enrichment (6-mer frequency, TF over GST control) with ETV7; 1.69 fold enrichment (6-mer frequency, TF over GST control) in the experiment with ELF5; 1.31 fold enrichment (6-mer frequency, TF over GST control) with ETV3; 1.28 fold enrichment (6-mer frequency, TF over GST control) with ETV6.
